Over roughly 110,000 compounds, “z-score” has its median near -0.1; the highest 2% begin near 2. Only a selection was taken, and the highest values are over-represented in it overall. Active and inactive are the calls of the source.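 How the source made its calls: active means z-score in the third read window above 3 or below -3; inactive means the rest.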

This assay deals with Metabotropic glutamate receptor 8 (Rattus norvegicus) (UniProt P70579). The assay can be described thus: mGluR8 Gi/Go-coupled signaling modulation – cell-based, rat, thallium flux, HTS, primary screen (AID 488969). Particulars: HEK293 rat mGluR8, GIRK (G protein-gated inwardly rectifying potassium channel) thallium flux, FluoZin2; at 10 µM; stronger effect = higher value; submaximal glutamate (EC20) added with thallium.
Sequence of Metabotropic glutamate receptor 8 (Rattus norvegicus) (P70579 whole entry, looked up): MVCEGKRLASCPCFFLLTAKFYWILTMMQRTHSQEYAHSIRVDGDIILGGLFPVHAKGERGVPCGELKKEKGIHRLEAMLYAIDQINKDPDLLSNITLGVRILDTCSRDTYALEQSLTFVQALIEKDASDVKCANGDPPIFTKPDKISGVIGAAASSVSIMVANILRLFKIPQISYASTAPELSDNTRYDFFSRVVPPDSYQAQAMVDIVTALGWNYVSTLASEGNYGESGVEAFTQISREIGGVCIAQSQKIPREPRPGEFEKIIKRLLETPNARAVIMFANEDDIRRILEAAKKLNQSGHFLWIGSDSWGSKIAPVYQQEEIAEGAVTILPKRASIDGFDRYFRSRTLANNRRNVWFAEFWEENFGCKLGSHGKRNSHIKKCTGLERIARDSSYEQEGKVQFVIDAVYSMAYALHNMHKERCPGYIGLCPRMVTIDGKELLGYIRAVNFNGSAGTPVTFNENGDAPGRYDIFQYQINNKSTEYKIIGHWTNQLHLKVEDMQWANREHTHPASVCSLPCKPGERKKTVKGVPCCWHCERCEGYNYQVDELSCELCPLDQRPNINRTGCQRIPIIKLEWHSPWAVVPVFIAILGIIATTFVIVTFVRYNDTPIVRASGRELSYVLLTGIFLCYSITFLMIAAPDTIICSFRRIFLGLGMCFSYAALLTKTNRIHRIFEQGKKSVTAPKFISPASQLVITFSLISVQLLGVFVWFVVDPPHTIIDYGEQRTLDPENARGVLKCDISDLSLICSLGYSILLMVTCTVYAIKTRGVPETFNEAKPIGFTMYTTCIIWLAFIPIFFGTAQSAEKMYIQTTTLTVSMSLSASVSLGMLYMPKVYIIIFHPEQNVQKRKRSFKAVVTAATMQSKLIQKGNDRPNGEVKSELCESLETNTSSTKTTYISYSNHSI
As for `COc1cc(CNC2CCCCCC2)cc(OC)c1O`, the z-score was 0.176.

As to `CCOC(=O)Cn1c(=N)n(CCOc2cccc(C)c2)c2ccccc21`, the z-score was 3.95 (active).

`CN1CCN(S(=O)(=O)c2ccc(NC(=S)NC(=O)c3ccccc3)cc2)CC1` yielded a z-score of 0.103.

`COc1ccc(Cn2c(C)c(C)c(C#N)c2NC(=O)Nc2cccc(Cl)c2)cc1` showed a z-score of -0.0483.

`CCOc1nc(N(C)C)nc(-n2nnc(C(C)=O)c2C)n1` displayed a z-score of -0.22.

With `COc1ccc(-c2nnc(NC(=O)c3cc(Cl)ccc3Cl)o2)cc1`, the z-score was 1.02.

`CCCCc1nc(N2CCOCC2)c(C#N)c2c1COC(C)(C)C2`: the z-score came to -0.434.

Compound `O=C(NC(=S)Nc1ccc(CN2CCOCC2)cc1)c1cccc([N+](=O)[O-])c1` yielded a z-score of 2.19.

As to `COc1cc(C(=S)N2CCC(C(N)=O)CC2)ccc1O`, the z-score is -0.479.

Regarding `Cc1ccccc1-c1nc(CN2CCC(C(=O)NCCCN3CC(C)CC(C)C3)CC2)c(C)o1` (stereo not given), the z-score came to 2.43.

`CCc1ccc2c(c1)C(=O)c1ccccc1C2=O` returned a z-score of -0.389.

Compound `CCOC(=O)C1=C(c2ccccc2)Nc2c(c(=O)n(C)c(=O)n2C)C1c1ccc(O)c(OC)c1` (stereo not given) displayed a z-score of 0.108.

Consider `CCCN1C(=O)/C(=C/c2ccc(C)s2)NC1=S`, for which the z-score is 13.9 (active).

For the compound `COc1ccc(NC(=O)CC(c2ccc(F)cc2)c2ccc(OC)cc2)cc1` (stereo not given), the z-score was -0.576.

`CCn1nc2cc(C(=O)NCCc3cccs3)ccc2c1OC` showed a z-score of -0.218.

`Nc1nonc1C(=O)NCCNCc1cc(Br)ccc1OCc1ccc(F)cc1` yielded a z-score of 0.587.

`CCn1c(-c2csc3ccccc23)n[nH]c1=S` showed a z-score of -0.273.

Turning to `Fc1ccc(/C=N/NC(=S)Nc2ccc(Cl)cc2)cc1F`, the z-score is 6.19 (active).

`CCOc1nc(-c2ccc(Cl)cc2Cl)ccc1C#N`: the z-score is -0.211.

Compound `Cn1cnnc1SCC(=O)Nc1sc2c(c1C#N)CCCCC2` showed a z-score of 0.0796.

In the case of `CCn1c(SCC(=O)N2CCCC2)nnc1-c1ccc(N)cc1`, the z-score was 0.183.

`O=C(COC(=O)c1ccc2c(c1)C(=O)N(c1cccc3ncccc13)C2=O)c1ccc(Cl)cc1` had a z-score of -0.619.

`COc1ccc(/C=N/c2oc(-c3ccccc3)cc2C#N)cc1OC` came in with a z-score of 0.0441.

`O=C1CS/C(=N\C(=O)N2c3ccccc3Sc3ccccc32)N1`: the z-score is 7.66 (active).

In the case of `O=C(NC(=S)Nc1ccc(N2CCOCC2)c(Cl)c1)c1cncc(Br)c1`, the z-score is 7.69 (active).

On to `CCn1ncc(Cl)c1C(=O)NC(C)c1ccccc1` (stereo not given), for which the z-score is 0.00989.

As to `COc1ccc(S(=O)(=O)N2CCN(C(=O)NCc3ccccc3)CC2)cc1`, the z-score came to -0.0685.

Take `C=C(C)C1CC=C(C)/C(=N/NC(=O)COc2cccc(C)c2)C1` (stereo not given): the z-score was 8.9 (active).

For the compound `COc1ccc(-n2c(COc3ccc4ccccc4c3)nnc2SCC(=O)NCc2ccco2)cc1`, the z-score is 0.832.

`Cc1ccc(C2NC(=O)NC(O)(C(F)(F)F)C2C(=O)c2cccs2)o1` (stereo not given) returned a z-score of -0.404.

`CCN1CCN(Cc2ccccc2NC(=O)Nc2ccc(C)cc2)CC1` displayed a z-score of 0.088.

Turning to `COc1nc(-c2ccccc2)cc(C(F)(F)F)n1`, the z-score was 0.0363.

As for `O=c1cc(NCc2ccco2)c2ccccc2o1`, the z-score came to -0.304.

`CC1(C)CC(=O)C2=C(C1)Nc1cc3c(cc1C2c1ccc2c(c1)OCO2)OCO3` (stereo not given) registered a z-score of -0.639.

As for `CCn1c(NC(C)=O)nc2ccccc21`, the z-score was -0.0713.

As to `Cc1ccc2c(Cl)cc(Cl)c(OCC(=O)NCc3ccco3)c2n1`, the z-score was 3.48 (active).

`Cc1ccc(Nc2nc(N)c([N+](=O)[O-])c(NCc3ccco3)n2)cc1` yielded a z-score of -0.288.

Regarding `CCOC(=O)CN(C(=O)c1ccccc1)c1ccccc1C`, the z-score was -0.114.

Compound `CCCN1CCC(NC(=O)Nc2ccccc2C(=O)OC)CC1` had a z-score of -0.336.

`O=C(NCCc1c[nH]c2ccccc12)c1cc2sccc2n1Cc1ccccc1` returned a z-score of -0.216.

With `Cc1cc(C)c2[nH]c(=S)cc(C)c2c1`, the z-score was 5.14 (active).

`COc1ccccc1-n1c(CCn2nc(C)c(Br)c2C)n[nH]c1=S` returned a z-score of -0.472.

For `COc1ccc(C2CC(c3ccccc3)Nc3nc(N)nn32)cc1` (stereo not given), the z-score was -0.316.

As for `CCOC(=O)c1sc(C)c(C(=O)NC2CCCCC2)c1N`, the z-score was 3.33 (active).

`Cc1cc(Nc2ccccc2)n(-c2ccccc2)n1` returned a z-score of 0.00239.

Take `COc1ccc(/C(N)=N/OC(=O)Oc2ccccc2)cc1OC`: the z-score came out at -0.183.

On to `COc1cc(OC)c(NC(=O)CCNC(=O)Cn2ccc3ccccc3c2=O)cc1Cl`, for which the z-score is -0.293.

Compound `COc1ccc(/C=C/C(=O)Oc2ccc(/C=N\NC(=O)c3ccc(F)cc3)cc2)cc1` gave a z-score of 0.18.

For `Cc1cccc(-n2ncc3c(NCc4cccs4)ncnc32)c1`, the z-score was -0.705.

In turn, `O=C(Nc1nnc(C(F)(F)F)s1)C1COc2ccccc2O1` (stereo not given) had a z-score of -0.109.

In turn, `Cc1cccc(NC(=O)c2ccccc2Br)n1` showed a z-score of 0.0402.

Consider `CC1CCC(C(=O)NC(C(=O)N2CCc3ccccc3C2)C(C)C)CC1` (stereo not given), for which the z-score was -0.269.

As for `CCCCOC(=O)CSc1n[nH]c(=O)[nH]c1=O`, the z-score is -0.957.

With `Cc1ccc(NC(=O)CSC(N)=O)cc1Cl`, the z-score is 5.44 (active).

On to `CCOC(=O)c1nnn(-c2nonc2N)c1COc1ccc(F)cc1`, for which the z-score was -0.0888.

`O=C(Cn1c(C(F)(F)F)nc2ccccc21)c1ccc(Cl)cc1` gave a z-score of -0.0833.

Take `CC(C)(C)NC(=O)CN(C(=O)Cn1nnc(-c2ccc(Cl)cc2)n1)C1CCN(Cc2ccccc2)CC1`: the z-score worked out at -0.128.

On to `CC(Oc1ccc(Cl)cc1Cl)C(=O)N/N=C1\CCCc2ccccc21` (stereo not given), for which the z-score was 0.0705.

In turn, `Cn1c(N2CCC(C(N)=O)CC2)nc2c1c(=O)n(Cc1ccc(Cl)cc1)c(=O)n2C` yielded a z-score of -0.154.

The compound `COc1ccc(C2NC(=O)c3n[nH]c(C)c32)c(OC)c1` (stereo not given) came in with a z-score of 0.447.

The compound `CCC1CCCCN1c1cc(C)nc2cc(-c3cccc(C)c3)nn12` (stereo not given) yielded a z-score of -0.0418.

In turn, `COc1ccc(/C=C2\NC(=S)N(CC3CCCO3)C2=O)c(OC)c1C` (stereo not given) came in with a z-score of 2.32.

As to `CN(C)CCCNc1ncnc2c1cnn2-c1ccccc1`, the z-score is 0.0262.

In turn, `CCOC(=O)c1c(NC(=O)OC)sc2c1CCC2` registered a z-score of 0.00121.

The compound `CC1CCc2c(sc(NC(=O)CSc3ncnc4c3cnn4-c3ccccc3Cl)c2C#N)C1` (stereo not given) showed a z-score of -0.899.

On to `CSc1nc2ccccc2cc1/C=C(\C#N)c1ccccc1`, for which the z-score was 0.0152.

Regarding `CCOC(=O)C(C)On1c(-c2cccc(Cl)c2)nc2ccc([N+](=O)[O-])cc21` (stereo not given), the z-score is 0.66.

Compound `O=C(COc1ccc(Br)cc1CO)Nc1ccccc1` yielded a z-score of -0.336.

For `CCOC(=O)CN1NC2(CCC(C(C)(C)C)CC2)NC1=S` (stereo not given), the z-score was determined as 2.66.

With `Cc1cc(C(F)F)n2nc(C(=O)Nc3ccc(S(=O)(=O)N4CCCC4)cc3)nc2n1`, the z-score is -0.187.

Consider `Cc1ccc(C(=O)CC(=O)c2cccc(F)c2)c(O)c1`, for which the z-score is 8.38 (active).

For `COc1ccc(-c2nnc(NC(=O)c3ccc(S(=O)(=O)N4CCCc5ccccc54)cc3)o2)cc1`, the z-score came out at 2.07.

`CC(C#N)Sc1ncnc2sc3c(c12)CCC3` (stereo not given) displayed a z-score of 0.00954.

Compound `O=C(/C=C/c1ccc(Br)cc1)c1ccco1` displayed a z-score of -0.0794.

As for `CC1CCN(CC(O)COC2CCC(C(C)(C)C)CC2)CC1` (stereo not given), the z-score is 4.18 (active).

On to `COC(=O)C(CC(=O)c1ccc(Cl)cc1)c1ccc(C)cc1` (stereo not given), for which the z-score came to -0.155.

With `O=[N+]([O-])c1cnccc1Nc1cccc(F)c1`, the z-score is 0.28.

Regarding `CCc1nnc(NC(=O)CCc2ccc(C)o2)s1`, the z-score was found to be 0.332.

Compound `CN(C)C(C)(C)C#CCCCCC#CC(C)(C)N(C)C` gave a z-score of -0.195.

With `O=C(Nc1nnc(-c2ccccc2Cl)o1)c1ccc(S(=O)(=O)N2CCCCCC2)cc1`, the z-score was 13.1 (active).

The compound `Cc1ccc(-n2c(SCC(=O)N3CC(=O)Nc4ccccc43)nc3ccccc3c2=O)cc1` returned a z-score of -0.279.

Turning to `FC(F)(F)c1nc2ccccc2nc1N/N=C\c1ccccc1`, the z-score is 0.3.

In turn, `COCC(=O)Nc1cc([N+](=O)[O-])ccc1C` displayed a z-score of -0.258.

Compound `CCn1c(-c2nn(C)c(C)c2Cl)n[nH]c1=S` came in with a z-score of -0.461.

Compound `CCn1cnc2sc(C(=O)N3CCN(Cc4ccc5c(c4)OCO5)CC3)c(C)c2c1=O` had a z-score of 2.58.

Turning to `c1cc2c3c(cccc3c1)C(N1CCN(C3=Nc4cccc5cccc3c45)CC1)=N2`, the z-score was -0.0313.

In the case of `CC(C)CCn1c(S(=O)(=O)O)nc2ccccc21`, the z-score was 3.16 (active).

`O=C1NCCCc2c1oc1ccc(O)cc21` displayed a z-score of -0.602.

In the case of `CCOC(=O)c1c(C)n(C)c2ccc(O)c(CN3CCC(C)CC3)c12`, the z-score is 3.63 (active).

In turn, `Cc1ccc(N2C(N)=NC(N)=NC23CCCC3)c(C)c1` had a z-score of 0.0847.

In turn, `Nc1nc(CSC(=S)N2CCOCC2)nc(Nc2ccccc2)n1` yielded a z-score of 2.25.

Compound `Cc1ccc2cc(COC(=O)c3ccncc3)c(=O)[nH]c2c1` displayed a z-score of -0.162.

On to `O=C(OCC#CCSc1nnc(-c2ccccc2)o1)c1cccs1`, for which the z-score turned out to be -0.745.

For the compound `Nc1nc2c(F)cccc2s1`, the z-score was -0.0918.

As for `CCN(CC)CC(O)COc1ccc2c(c1)OCO2` (stereo not given), the z-score is -0.199.

With `CCOC(=O)N1CCC(N2C(=O)c3ccccc3C2Nc2c(C)cccc2C)CC1` (stereo not given), the z-score was -0.177.

Compound `CCOC(=O)CN(C(=O)CSc1nnc(CNc2ccc(F)cc2)n1CC)c1ccc(F)cc1` returned a z-score of -0.599.

As for `CCCCCn1c(N)c(-c2nc3ccccc3s2)c2c([N+](=O)[O-])nn(CC)c(=O)c21`, the z-score is -0.75.

The compound `CC1(C)CC(=O)C2=C(C1)OC(N)=C(C#N)C2c1cn(-c2ccccc2)nc1-c1ccc(F)cc1` (stereo not given) had a z-score of -0.436.

Compound `Cc1ccc(-c2nc3ncccc3o2)cc1NC(=O)Cc1ccc(Cl)cc1` gave a z-score of 0.497.

In turn, `CCCCNC(=O)CSc1nc2ccc(N3CCOCC3)cc2c(=O)n1CCc1ccccc1` registered a z-score of 1.19.

On to `C=CCn1c(=NC(=O)c2ccco2)sc2cc(C(=O)OC)ccc21`, for which the z-score came to 0.103.

In turn, `Cc1cc(C)cc(C(=O)OCC(=O)Nc2cccc(S(=O)(=O)NC3=NCCCCC3)c2)c1` registered a z-score of 0.0544.

As for `N#C/C(=C/c1ccc(OCc2ccccc2)cc1)C(=O)NC1CCCCC1`, the z-score was 0.0182.

For `COCCN=c1scc(-c2ccccc2)n1/N=C/c1c[nH]c2ccccc12`, the z-score was determined as 2.05.

Turning to `CC(C)c1ccc(OCC(=O)N(c2ccccn2)C2CCCCC2)cc1`, the z-score was -0.397.

On to `COc1ccc(N2CCN(C(=O)NC34CC5CC(CC(C5)C3)C4)CC2)cc1`, for which the z-score was -0.0964.

Turning to `COc1ccc(C(=O)c2ccc(CC#N)s2)cc1`, the z-score is -0.0619.

Turning to `Cc1ccc(/C=N/NC(=S)NC(C)C)o1`, the z-score turned out to be -0.11.

`Cc1cc(C)cc(OCC(=O)N2CCCCCC2)c1`: the z-score came to -0.242.

(Values after PubChem BioAssay AID488969 (Vanderbilt High Throughput Screening Facility, 2010).)
